Laboratory results: PubChem BioAssay (EPA / NIEHS)
Records with an inconclusive call do not appear. The source made the active and inactive calls. How the source made its calls, unless noted: active means hit-call score of the fitted dose curve at least 0.9, where 1 is the maximum; inactive means score below 0.9.

Columns and labels:
[1] = ATG_CRE_CIS: Attagene CIS-FACTORIAL HepG2 Assay for human cAMP Responsive Element (CRE) binding protein 3 (AID 2282926); conditions: HepG2 CRE cis-reporter, Attagene multiplexed mRNA; actives raise or lower the signal
Summary of the method: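 Endogenous transcription factor activity read via CRE-regulated reporter transcripts in transfected HepG2 cells. After 24 h exposure, RNA was reverse-transcribed, amplified, fluorescently labelled and sized by capillary electrophoresis; gain or loss fitted against DMSO.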

[2] = ATG_DR4_LXR_CIS: Attagene CIS-FACTORIAL HepG2 Assay for human Liver X Receptor (LXR), DR4 submotif (AID 2282929); conditions: HepG2 Attagene DR4 cis-reporter, mRNA transcription; actives raise or lower the signal
Summary of the method: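 Fluorescence intensity of labelled reporter cDNA fragments, separated by capillary electrophoresis, gives the signal. HepG2 cells bearing cis-regulated reporter constructs were treated 24 h; activity fitted bidirectionally relative to DMSO negative control.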

[3] = ATG_AP_2_CIS: Attagene CIS-FACTORIAL HepG2 Assay for human Activator Protein 2 (AP-2) (AID 2282932); conditions: HepG2 AP-2 cis-reporter, Attagene transcription factor profiling; actives raise or lower the signal
Summary of the method: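 Assay in transfected HepG2 with promoter-regulated reporters, 24 h incubation after dosing. Signal is reporter mRNA fluorescence (RT-PCR, capillary electrophoresis), analysed for both increases and decreases relative to DMSO controls.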

[4] = ATG_BRE_CIS: Attagene CIS-FACTORIAL HepG2 Assay for human Bone Morphogenetic Protein (BMP) Response Element (BRE) (AID 2282933); conditions: HepG2 BMP response element reporter, Attagene transcription factor profiling; actives raise or lower the signal
Summary of the method: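 Transient MRTU transfection of human HepG2 liver cells; 24 h compound treatment; total RNA isolated, reverse-transcribed, PCR-amplified, 6-FAM labelled, HpaI-cut, capillary electrophoresis. DMSO = negative control/baseline, bidirectional fit.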

[5] = biological target: Transcription factor E2F1 (Homo sapiens) (UniProt Q01094); assay: ATG_E2F_CIS: Attagene CIS-FACTORIAL HepG2 Assay for human E2F Transcription Factor 1 (AID 2282935); conditions: HepG2 Attagene cis-reporter, E2F reporter RNA transcripts; actives raise or lower the signal
Summary of the method: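 In this cis-factorial format, endogenous factor activity drives transfected reporters in HepG2; transcripts collected at 24 h are quantified by fluorescence after RT-PCR and capillary separation.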

[6] = ATG_E_Box_CIS: Attagene CIS-FACTORIAL HepG2 Assay for human Enhancer Box (E-box) (AID 2282936); conditions: HepG2 E-box cis-reporter transcription, actives raise or lower the signal
Summary of the method: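 Measured 24 h post-dosing in HepG2 cells transfected with multiple cis-regulated reporter units, signal being reporter mRNA induction detected by fluorescent RT-PCR with capillary electrophoresis; gain or loss fitted against DMSO.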

[7] = ATG_M_19_CIS: Attagene CIS-FACTORIAL HepG2 Assay for M19 Transcription Factor (Internal Marker) (AID 2282939); conditions: HepG2 Attagene CIS-FACTORIAL M19 internal marker reporter; actives raise or lower the signal
Summary of the method: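 Transfect HepG2 with MRTU reporter library → dose chemical, 24 h → isolate total RNA, reverse-transcribe with oligo(dT) → PCR, 6-FAM label, HpaI cut (2 h, 37 C) → capillary electrophoresis. Bidirectional fit vs DMSO.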

[8] = ATG_Ets_CIS: Attagene CIS-FACTORIAL HepG2 Assay for human Erythroblast Transformation Specific (ETS) (AID 2282941); conditions: HepG2 ETS cis-reporter transcription, actives raise or lower the signal
Summary of the method: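 Bidirectional fit versus DMSO of reporter mRNA signal, detected by RT-PCR and capillary electrophoresis in HepG2 cells transiently transfected with cis-element reporters and dosed 24 h.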

[9] = biological target: Hepatocyte nuclear factor 3-beta (Homo sapiens) (UniProt Q9Y261); assay: ATG_FoxA2_CIS: Attagene CIS-FACTORIAL HepG2 Assay for human Forkhead box A2 (FOXA2) (AID 2282942); conditions: HepG2 cis-reporter transcription factor activity, 24 h; actives raise or lower the signal
Summary of the method: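 Reporter transcript induction is measured by fluorescence after capillary electrophoresis of RT-PCR products from HepG2 cells exposed 24 h. Cis-regulated reporter units report endogenous factor activity; curves fitted both directions against DMSO.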

[10] = ATG_FoxO_CIS: Attagene CIS-FACTORIAL HepG2 Assay for human Forkhead box O (FoxO) (AID 2282943); conditions: HepG2 Attagene cis-reporter, FoxO element, mRNA; actives raise or lower the signal
Summary of the method: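 Values reflect reporter mRNA induction or loss in HepG2 cells 24 h post-dosing, fitted bidirectionally with DMSO as negative control and baseline. Detection used RT-PCR and fluorescence capillary electrophoresis.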

[11] = ATG_GATA_CIS: Attagene CIS-FACTORIAL HepG2 Assay for human GATA Binding Protein (AID 2282944); conditions: HepG2 GATA cis-element reporter, Attagene multiplex mRNA; actives raise or lower the signal
Summary of the method: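 Transient MRTU transfection, HepG2, 24 h compound exposure. Total RNA → oligo(dT) RT → PCR → 6-FAM primer extension → HpaI cut → CE. Bidirectional fit vs DMSO.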

[12] = ATG_M_32_CIS: Attagene CIS-FACTORIAL HepG2 Assay for M32 Transcription Factor (Internal Marker) (AID 2282949); conditions: HepG2 Attagene cis-factorial M32 reporter, mRNA; actives raise or lower the signal;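 further: background control marker of the multiplexed CIS panel rather than a real target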
Summary of the method: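 Using DMSO as baseline, bidirectional curve fits were applied to reporter mRNA signals. These came from transiently transfected HepG2 cells exposed for 24 h, with RNA analysed by RT-PCR, FAM primer extension, HpaI digestion and CE.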

[13] = biological target: Heat shock factor protein 1 (Homo sapiens) (UniProt Q00613); assay: ATG_HSE_CIS: Attagene CIS-FACTORIAL HepG2 Assay for human Heat Shock Transcription Factor 1 (HSE) (AID 2282953); conditions: HepG2 HSE cis-reporter, Attagene RNA transcription; actives raise or lower the signal
Summary of the method: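 HepG2, transient MRTU transfection, cis-promoter reporters (endogenous TF activity). 24 h compound. RNA → oligo(dT) RT → PCR → 6-FAM primer extension → HpaI cut → CE. Bidirectional fit vs DMSO.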

[14] = ATG_PXRE_CIS: Attagene CIS-FACTORIAL HepG2 Assay for human Pregnane X Receptor Element (PXRE) (AID 2282957); conditions: HepG2 Attagene CIS-FACTORIAL PXRE reporter, mRNA; actives raise or lower the signal
Summary of the method: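 Reporter transcripts under endogenous PXR-responsive cis-regulation quantified from total RNA of transfected HepG2 cells 24 h post-dosing, via RT-PCR with fluorescent primer extension and capillary electrophoresis. Gain or loss of signal fitted against DMSO baseline.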

[15] = ATG_Sox_CIS: Attagene CIS-FACTORIAL HepG2 Assay for human SRY-box transcription factor (SOX) (AID 2282960); conditions: HepG2 Attagene cis-factorial SOX reporter, mRNA; actives raise or lower the signal
Summary of the method: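 Measures mRNA induction of a SOX1-associated reporter in HepG2 after 24 h dosing. Fluorescently labelled RT-PCR fragments are separated by capillary electrophoresis, and gain or loss relative to DMSO control is fitted.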

[16] = biological target: Transcription factor Sp1 (Homo sapiens) (UniProt P08047); assay: ATG_Sp1_CIS: Attagene CIS-FACTORIAL HepG2 Assay for human Specificity Protein 1 (Sp1) (AID 2282961); conditions: HepG2 Sp1 cis-reporter transcription, actives raise or lower the signal
Summary of the method: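 Cells: HepG2, transiently transfected with cis-regulated multiplexed reporters. Exposure: 24 h. Detection: reporter transcripts amplified, fluorescently labeled, restriction-digested and sized by capillary electrophoresis. Analysis: bidirectional fit relative to DMSO.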

[17] = ATG_SREBP_CIS: Attagene CIS-FACTORIAL HepG2 Assay for human Sterol Regulatory Element Binding (SREBP) (AID 2282962); conditions: HepG2 Attagene cis-factorial SREBP reporter, mRNA; actives raise or lower the signal
Summary of the method: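 In this cis-format assay, HepG2 liver cells express reporters controlled by promoter elements responsive to native transcription factors. Exposure lasts 24 h; reporter mRNA fluorescence from capillary electrophoresis gives the signal, fitted bidirectionally against DMSO.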

[18] = biological target: Signal transducer and activator of transcription 3 (Homo sapiens) (UniProt P40763); assay: ATG_STAT3_CIS: Attagene CIS-FACTORIAL HepG2 Assay for human Signal Transducer and Activator of Transcription 3 (STAT3) (AID 2282963); conditions: HepG2, Attagene cis-factorial STAT3 reporter transcription; actives raise or lower the signal
Summary of the method: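 Uses human liver HepG2 transiently carrying cis-regulated reporter transcription units. Following 24 h dosing, reporter mRNA induction was detected by RT-PCR and capillary electrophoresis, analysed bidirectionally versus DMSO.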

[19] = ATG_TA_CIS: Attagene CIS-FACTORIAL HepG2 Assay for human TA Basal Promoter (AID 2282964); conditions: HepG2 Attagene CIS-factorial TA basal promoter reporter; actives raise or lower the signal
Summary of the method: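 Read-out: fluorescent reporter-transcript fragments resolved by capillary electrophoresis after RT-PCR and HpaI digestion. Source: HepG2 cells carrying transiently transfected multi-reporter cis constructs, treated 24 h. Endpoint fitted bidirectionally relative to DMSO.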

[20] = biological target: Androgen receptor (Homo sapiens) (UniProt P10275); assay: ATG_AR_TRANS: Attagene TRANS-FACTORIAL HepG2 Assay for human Androgen Receptor (AR) (AID 2282973; active means hit-call score of the fitted dose curve at least 0.9, where 1 is the maximum); conditions: HepG2 Attagene TRANS-FACTORIAL AR reporter transcription
Summary of the method: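 Transcriptional activity of an exogenous AR–Gal4 fusion read as GAL4-UAS reporter transcript levels in transfected human HepG2 cells after 24 h dosing. Detection via RT-PCR, 6-FAM labelling, HpaI digest and capillary electrophoresis; increase over DMSO baseline.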

Measured: AC50

Chain of Transcription factor E2F1 (Homo sapiens) (Q01094 whole entry, looked up): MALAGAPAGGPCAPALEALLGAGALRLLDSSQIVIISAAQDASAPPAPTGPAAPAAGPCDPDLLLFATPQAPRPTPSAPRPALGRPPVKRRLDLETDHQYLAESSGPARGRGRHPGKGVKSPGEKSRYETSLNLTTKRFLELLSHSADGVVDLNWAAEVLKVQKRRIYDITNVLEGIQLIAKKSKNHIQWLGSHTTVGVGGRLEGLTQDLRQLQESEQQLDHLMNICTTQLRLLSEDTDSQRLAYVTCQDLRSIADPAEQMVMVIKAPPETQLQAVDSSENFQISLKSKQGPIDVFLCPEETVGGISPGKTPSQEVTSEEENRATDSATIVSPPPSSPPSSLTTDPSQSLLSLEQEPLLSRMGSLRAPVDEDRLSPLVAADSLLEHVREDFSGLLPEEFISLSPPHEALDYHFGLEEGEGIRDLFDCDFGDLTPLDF
Chain of Hepatocyte nuclear factor 3-beta (Homo sapiens) (Q9Y261 whole entry, looked up): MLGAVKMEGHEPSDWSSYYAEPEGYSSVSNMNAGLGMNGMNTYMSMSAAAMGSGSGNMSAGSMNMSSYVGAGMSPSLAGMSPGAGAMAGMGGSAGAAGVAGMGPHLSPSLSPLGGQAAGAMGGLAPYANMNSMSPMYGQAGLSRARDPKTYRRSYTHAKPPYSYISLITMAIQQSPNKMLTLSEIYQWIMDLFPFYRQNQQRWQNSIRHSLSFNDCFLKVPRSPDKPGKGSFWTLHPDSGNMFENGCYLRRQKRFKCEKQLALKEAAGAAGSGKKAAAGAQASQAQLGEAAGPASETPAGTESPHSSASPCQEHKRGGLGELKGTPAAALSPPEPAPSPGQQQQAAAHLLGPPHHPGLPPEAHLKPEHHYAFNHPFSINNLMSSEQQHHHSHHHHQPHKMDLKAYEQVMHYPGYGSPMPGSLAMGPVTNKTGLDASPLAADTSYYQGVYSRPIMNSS
Chain of Heat shock factor protein 1 (Homo sapiens) (Q00613 whole entry, looked up): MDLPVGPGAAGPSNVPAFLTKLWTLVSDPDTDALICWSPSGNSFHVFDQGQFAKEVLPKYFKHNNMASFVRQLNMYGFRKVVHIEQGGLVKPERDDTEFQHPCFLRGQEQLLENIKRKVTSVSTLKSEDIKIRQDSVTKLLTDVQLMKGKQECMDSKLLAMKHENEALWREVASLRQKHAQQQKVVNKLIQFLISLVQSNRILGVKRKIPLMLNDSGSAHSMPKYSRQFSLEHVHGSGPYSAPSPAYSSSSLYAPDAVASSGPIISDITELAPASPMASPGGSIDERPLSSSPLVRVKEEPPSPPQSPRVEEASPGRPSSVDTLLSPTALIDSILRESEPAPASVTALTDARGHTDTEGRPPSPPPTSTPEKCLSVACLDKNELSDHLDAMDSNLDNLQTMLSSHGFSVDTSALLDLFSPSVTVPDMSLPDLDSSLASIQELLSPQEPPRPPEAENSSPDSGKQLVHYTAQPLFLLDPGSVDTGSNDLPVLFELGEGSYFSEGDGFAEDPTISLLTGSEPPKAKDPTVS
Chain of Transcription factor Sp1 (Homo sapiens) (P08047 whole entry, looked up): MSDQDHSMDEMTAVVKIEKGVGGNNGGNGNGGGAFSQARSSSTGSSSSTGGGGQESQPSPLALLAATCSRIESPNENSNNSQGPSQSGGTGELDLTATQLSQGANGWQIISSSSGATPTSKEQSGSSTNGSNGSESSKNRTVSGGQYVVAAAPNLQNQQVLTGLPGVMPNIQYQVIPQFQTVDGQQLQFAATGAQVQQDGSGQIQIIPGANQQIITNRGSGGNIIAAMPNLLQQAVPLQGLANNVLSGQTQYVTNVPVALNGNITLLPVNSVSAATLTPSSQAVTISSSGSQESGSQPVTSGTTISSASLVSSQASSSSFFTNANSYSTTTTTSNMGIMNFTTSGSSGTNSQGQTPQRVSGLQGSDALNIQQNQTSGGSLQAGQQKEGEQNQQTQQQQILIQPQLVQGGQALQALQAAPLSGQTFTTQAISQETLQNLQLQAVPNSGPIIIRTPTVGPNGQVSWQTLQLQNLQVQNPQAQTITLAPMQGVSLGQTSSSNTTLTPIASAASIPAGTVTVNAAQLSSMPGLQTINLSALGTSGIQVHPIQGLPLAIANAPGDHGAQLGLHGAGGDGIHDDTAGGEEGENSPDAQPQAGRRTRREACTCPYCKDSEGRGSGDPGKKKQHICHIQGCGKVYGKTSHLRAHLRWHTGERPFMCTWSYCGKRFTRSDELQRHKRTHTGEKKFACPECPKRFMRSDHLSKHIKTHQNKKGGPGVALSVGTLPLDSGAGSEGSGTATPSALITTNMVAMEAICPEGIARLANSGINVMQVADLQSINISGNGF
Chain of Signal transducer and activator of transcription 3 (Homo sapiens) (P40763 whole entry, looked up): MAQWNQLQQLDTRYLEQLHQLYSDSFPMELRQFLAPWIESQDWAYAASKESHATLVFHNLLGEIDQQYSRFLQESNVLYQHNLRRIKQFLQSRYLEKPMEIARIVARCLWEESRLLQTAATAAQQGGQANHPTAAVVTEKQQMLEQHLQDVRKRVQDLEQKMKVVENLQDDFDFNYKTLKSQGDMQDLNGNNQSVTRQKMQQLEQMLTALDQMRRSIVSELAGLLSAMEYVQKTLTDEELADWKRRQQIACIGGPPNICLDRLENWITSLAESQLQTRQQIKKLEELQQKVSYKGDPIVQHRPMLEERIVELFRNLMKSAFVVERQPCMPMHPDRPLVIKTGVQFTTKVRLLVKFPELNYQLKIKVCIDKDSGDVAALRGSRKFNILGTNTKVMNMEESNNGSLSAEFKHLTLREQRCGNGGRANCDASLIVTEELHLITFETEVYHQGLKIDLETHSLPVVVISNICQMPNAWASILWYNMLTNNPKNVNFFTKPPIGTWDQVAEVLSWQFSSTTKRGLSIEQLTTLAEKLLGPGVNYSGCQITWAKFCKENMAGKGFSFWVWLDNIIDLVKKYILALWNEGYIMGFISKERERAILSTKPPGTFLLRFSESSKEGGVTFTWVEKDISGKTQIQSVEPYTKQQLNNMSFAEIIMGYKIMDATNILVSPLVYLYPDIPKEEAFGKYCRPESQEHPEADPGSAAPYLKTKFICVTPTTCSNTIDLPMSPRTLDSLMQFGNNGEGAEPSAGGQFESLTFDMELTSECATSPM
Chain of Androgen receptor (Homo sapiens) (P10275 whole entry, looked up, the tested form may be a part): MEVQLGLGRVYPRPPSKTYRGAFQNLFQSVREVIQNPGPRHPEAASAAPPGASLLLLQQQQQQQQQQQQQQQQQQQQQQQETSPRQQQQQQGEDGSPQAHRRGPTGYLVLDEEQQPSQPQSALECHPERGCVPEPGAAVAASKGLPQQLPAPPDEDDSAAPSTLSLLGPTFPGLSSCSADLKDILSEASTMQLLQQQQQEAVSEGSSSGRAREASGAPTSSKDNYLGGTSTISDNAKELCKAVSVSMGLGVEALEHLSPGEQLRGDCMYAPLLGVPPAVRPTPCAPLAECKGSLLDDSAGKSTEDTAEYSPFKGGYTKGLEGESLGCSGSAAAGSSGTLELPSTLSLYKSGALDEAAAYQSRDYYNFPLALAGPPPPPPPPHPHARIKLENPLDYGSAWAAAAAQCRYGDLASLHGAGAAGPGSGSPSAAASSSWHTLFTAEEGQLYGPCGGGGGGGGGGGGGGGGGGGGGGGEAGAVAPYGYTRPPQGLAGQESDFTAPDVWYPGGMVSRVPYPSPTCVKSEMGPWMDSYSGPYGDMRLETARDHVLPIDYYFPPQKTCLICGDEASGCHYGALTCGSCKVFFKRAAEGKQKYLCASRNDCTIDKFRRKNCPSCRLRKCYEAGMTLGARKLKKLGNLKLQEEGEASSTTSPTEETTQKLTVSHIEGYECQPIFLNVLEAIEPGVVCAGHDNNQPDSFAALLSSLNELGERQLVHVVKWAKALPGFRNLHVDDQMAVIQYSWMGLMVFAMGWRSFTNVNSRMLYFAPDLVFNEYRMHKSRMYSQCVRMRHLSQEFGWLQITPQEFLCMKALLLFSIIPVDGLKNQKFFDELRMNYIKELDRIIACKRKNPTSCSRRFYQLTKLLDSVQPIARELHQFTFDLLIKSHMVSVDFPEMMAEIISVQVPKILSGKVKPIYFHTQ

c1ccc(P(c2ccccc2)c2ccccc2)cc1
active: [2] 31.5 µM | [14] 4.59 µM
not listed: [20]
inactive: all other assays above

C[N+](C)(C)CC(=O)O
not listed: [20]
inactive: all other assays above

N#CCCCCC#N
not listed: [20]
inactive: all other assays above

CC(C)COP(=O)(OCC(C)C)OCC(C)C
active: [2] 57.9 µM | [14] 2.21 µM
not listed: [20]
inactive: all other assays above

CCOP(=O)(OCC)OCC
not listed: [20]
inactive: all other assays above

CC1CCC(=O)O1 (configuration not stated)
not listed: [20]
inactive: all other assays above

Nc1ccccc1C(=O)OCCc1ccccc1
active: [9] 14.6 µM | [14] 12.3 µM
not listed: [20]
inactive: all other assays above

Oc1ccc(C2(c3ccc(O)cc3)c3ccccc3-c3ccccc32)cc1
inactive: [3] | [4] | [7] | [8] | [9] | [12] | [15] | [16] | [18]
active: [1] 8.42 µM | [2] 10.6 µM | [5] 19.8 µM | [6] 17 µM | [10] 9.31 µM | [11] 14.6 µM | [13] 17.5 µM | [14] 2.78 µM | [17] 13.6 µM | [19] 17.2 µM

N#CCCCl
not listed: [20]
inactive: all other assays above

CC(=O)c1cc2c(cc1C)C(C)(C)C(C)CC2(C)C (configuration not stated)
active: [1] 72.4 µM | [2] 26.1 µM | [3] 158 µM | [4] 26.5 µM | [7] 128 µM | [13] 116 µM | [14] 2.25 µM | [16] 27.2 µM | [17] 46.1 µM
not listed: [20]
inactive: all other assays above

Oc1cc(Cl)ccc1Cl
active: [14] 27.6 µM
not listed: [20]
inactive: all other assays above

CC1(C)[C@H](C(=O)O[C@H](C#N)c2cccc(Oc3ccccc3)c2)[C@@H]1C=C(Br)Br
active: [14] 0.312 µM
inactive: all other assays above

CC(C)(c1cc(Cl)c(O)c(Cl)c1)c1cc(Cl)c(O)c(Cl)c1
active: [2] 33.4 µM | [13] 56.5 µM
not listed: [20]
inactive: all other assays above

C=CC(=O)OCC(CC)CCCC (configuration not stated)
active: [2] 147 µM
not listed: [20]
inactive: all other assays above

C[N+](C)=CCl
not listed: [20]
inactive: all other assays above

CCCCCCCCCCCC#N
active: [2] 148 µM | [14] 27.8 µM | [15] 103 µM | [16] 76.4 µM | [17] 128 µM
not listed: [20]
inactive: all other assays above

CO[Si](CCC1CCC2OC2C1)(OC)OC (configuration not stated)
inactive: [20]

CCOP(=O)(OCC)Oc1ccc([N+](=O)[O-])cc1
active: [14] 26.8 µM
not listed: [20]
inactive: all other assays above

C[N+](C)(C)CC(=O)[O-]
not listed: [20]
inactive: all other assays above

COc1ccc(CO)cc1
not listed: [20]
inactive: all other assays above

C=CC(=O)OCCO
active: [1] 116 µM | [2] 123 µM | [4] 36.9 µM | [16] 156 µM | [17] 172 µM
not listed: [20]
inactive: all other assays above
